Each structure is given as a SMILES string. The whole screen tested about 2,300 compounds, of which about 1,700 (74%) were called active. No rule for the calls is given here. The set was probably picked from earlier hits. This is one part of the list. Potency and affinity values are given separately.

Consider 30 compounds from PubChem BioAssay AID449764 (Southern Research Specialized Biocontainment Screening …, 2010).

A short description of this assay: Mycobacterium tuberculosis H37Rv growth inhibition, no glycerol, confirmatory dose response (AID 449764).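 Also: growth read after 7 days of incubation.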 The note with it: series mostly up to 100 µM; inhibition: at the top concentration.
Consider `Cc1ccc(S(=O)(=O)CNC(=S)c2ccc3ccccc3c2)cc1`, for which the “inhibition” value is 12.2% (inactive). For the compound `O=C(NC1CCCCCC1)c1ccccc1-c1ccccc1`, the “inhibition” value was 2.75% (inactive). To `CCOC(=O)N1CCN(C(=O)COC(=O)C2CCN(S(=O)(=O)c3c(Cl)cccc3Cl)CC2)CC1` belongs -0.31% (inactive); to `CCOc1ccccc1NC(=O)C12CC3CC(C1)CC(c1ccc(C)cc1)(C3)C2`, 3.63% (inactive); to `COC(=O)CNC(=O)CSc1nc2sc(-c3ccccc3)cc2c(=O)n1-c1ccccc1`, 9.12% (inactive).

`CCOc1ccc(-c2nn3c(-c4ccccc4)nnc3s2)cc1`: the “inhibition” value was -10.9% (inactive).

With `Cc1ccccc1-c1nc2cc(N)ccc2o1`, the “inhibition” value is -20% (inactive).

As to `CCCCCCCCCCNC(=O)C(=O)Nc1ccccn1`, the “inhibition” value was -1.26% (inactive).

As to `CCCCCCCCCCCCCCCC(=O)NCCO`, the “inhibition” value is -3.35% (inactive). In the case of `O=C(/C=C/c1ccco1)Nc1cccc(-c2nc3ccccc3[nH]2)c1`, the “inhibition” value is 13.6% (inactive). To `N/C(Cc1ccc([N+](=O)[O-])cc1)=N\OC(=O)c1ccc2ccccc2c1` belongs -1.93% (inactive). As to `COc1ccc(OC(=O)c2cc3cc(Cl)ccc3oc2=O)cc1`, the “inhibition” value was -0.49% (inactive). As to `Cc1cccc(C)c1OCC(=O)Nc1cccc(-c2nnc(-c3ccccc3)o2)c1`, the “inhibition” value was 9.51% (inactive).

With `O=C(Nc1nc2c(s1)CCCC2)c1cc(-c2ccc3c(c2)OCO3)nc2ccccc12`, the “inhibition” value is 0.44% (inactive).

As to `Cc1cc(N2CCN(C(=O)Nc3ccccc3C#N)CC2)c2ccccc2n1`, the “inhibition” value was 5.5% (inactive). With `COc1ccc(N=N/C(=C\O)C(=O)c2cccs2)cc1`, the “inhibition” value is -1.6% (inactive).

`Cc1ccc(C(=O)O/N=C(\N)c2ccc(Br)cc2)cc1C`: the “inhibition” value was 4.69% (inactive). The result for `CCOCCCNS(=O)(=O)c1ccc(NC(=O)N2c3ccccc3Sc3ccccc32)cc1` reads -3.66% (inactive); that for `COc1ccc(N=Cc2c(OC)ccc3ccccc23)cc1`, -15.2% (inactive); that for `COc1ccc(N=Cc2c(O)cc(C)oc2=O)cc1`, -5.32% (inactive). To `CCOc1ccc(NC(=O)N(C2CCCCC2)C(C)c2ccncc2)cc1` (stereo not given) belongs -3.13% (inactive); to `CCOc1ccc(N=C(NC#N)SCC(=O)NC2CC2)cc1`, 3.09% (inactive). The result for `CCOc1ccc(N=CC2=C(O)CC(c3ccco3)CC2=O)cc1` (stereo not given) reads -4.94% (inactive); that for `C=CCN1CC[C@]23c4c5ccc(O)c4O[C@H]2/C(=N/NC(=O)c2ccccc2)CC[C@@]3(O)[C@H]1C5`, -1.3% (inactive). Take `COc1ccc(N=Cc2c[nH][nH]c2=O)cc1`: the “inhibition” value was 1.31% (inactive).

As to `Cn1c(N)c(C(=O)COC(=O)c2ccc([N+](=O)[O-])o2)c(=O)n(C)c1=O`, the “inhibition” value is -10.6% (inactive). The result for `O=C(c1n[nH]c(=O)c2ccccc12)N1CCN(C2c3ccccc3-c3ccccc32)CC1` reads 4.65% (inactive); that for `COCCN=C1Sc2nc3ccc(C)cc3cc2CN1Cc1ccco1`, 8.95% (inactive); that for `C#CCCc1cscc1/C=[N+](\[O-])c1ccc(C(=O)OCC)cc1`, -6.58% (inactive). `O=C(O)c1ccccc1C(=O)NNc1ccc(Cl)cc1Cl`: the “inhibition” value was 0.63% (inactive).
